Compound activity as filed in PubChem.
Rows were chosen to be rich in hits. Some 3.9% of all compounds tested hit in one or more screens of this group.
TROY NFkB inh: TROY signaling inhibition; Q293 LMP1-TROYcd NF-kB luciferase reporter, 4 h; inhibition, % at 10 µM; hit rate 0.98% among 360,000; AID 1347056;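 active = compounds whose plate-normalised and pattern-corrected inhibition of the luciferase reporter signal at the single screening dose is 50% or more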
CF NFkB inh: blocks PAF-induced NF-kB reporter in cystic fibrosis cells; inhibition, % at 5 µM; AID 588850; hit rate 0.86% among 360,000; KKLEB NF-kB-GFP reporter, GFP fluorescence overnight;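 active = at least 50% inhibition at 5 µM, scaled per plate between neutral and stimulator controls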;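 note: PAF is a Pseudomonas aeruginosa culture filtrate used as stimulus; plate controls were PAF-stimulated DMSO wells for no effect and unstimulated DMSO wells for full effect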
KKLEB cytotox: reduces viability of KKLEB cystic fibrosis airway cells; KKLEB CF airway cells viability, ATPlite luminescence, overnight; stronger effect = lower value; cells stimulated with P. aeruginosa culture filtrate; activity change (cytotoxicity), % at 5 µM; hit rate 0.36% among 360,000;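 active = corrected activity change at or below -50% at 5 µM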
HIF-2a inh: HIF-2a inhibition | inhibition, % at 18.8 µM | 786-0 RCC cells HIF-2a reporter, luciferase luminescence, overnight | hit rate 0.72% among 360,000;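 active = inhibition of the luminescence signal of 40% or more relative to plate controls, in a single-dose primary screen at 18.75 µM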
TWEAK Fn14 block: inhibitors of TWEAK-Fn14 interaction signaling | hit rate 2% among 360,000 | inhibition, % at 10 µM | AID 1159606 | TWEAK-stimulated Fn14 reporter cells, luciferase luminescence, 8 h; in the data active = inhibition above about 50%
Peg3 prom inh: reduces Peg3 promoter-driven luciferase expression in HeLa | HeLa PEG-Prom luciferase reporter, luminescence, overnight | inhibition, % at 20 µM | hit rate 1.7% among 360,000 | AID 588405;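 active = inhibition of at least 50% at 20 µM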
* = called active by the depositor; / = no result shown.

SMILES	TROY NFkB inh	CF NFkB inh	KKLEB cytotox	HIF-2a inh	TWEAK Fn14 block	Peg3 prom inh
COc1ccc(-n2nnc3c(SCC(=O)NCc4ccco4)ncnc32)cc1	17	30	-11	-4	11	-21
O=C(NC(=S)Nc1nc2c(s1)CCCC2)c1ccccc1	23	44	-52*	-222	30	-163
O=C(Nc1ccccc1)C1COc2ccccc2O1 (configuration not stated)	-16	4	-4	-184	80*	-88
CSc1ccccc1NC(=O)c1ccc(CN2CCOCC2)cc1	-19	-2	-1	-92	-10	-70
NC(N)=NC1=NC(=O)C(Cc2ccccc2Cl)S1 (configuration not stated)	0	-2	9	-16	-2	-18
Cc1ccc2[nH]cc(C(=O)CN3CCN(C)CC3)c2c1	-9	-1	3	2	-21	5
O=C1CC(=O)C(n2cncn2)C(c2ccc(Cl)cc2Cl)C1 (configuration not stated)	-1	2	1	18	64*	-5
CCCc1cc(C(=O)Nc2ccc(C(=O)c3ccc(F)cc3)cc2)n(C)n1	59*	20	-13	-17	50*	21
O=C(/C=C/c1cccs1)NC(=S)Nc1ccc(S(=O)(=O)Nc2ccccc2C(F)(F)F)cc1	52*	-22	12	7	9	22
O=C(CSc1nc2[nH]c(=O)cc(O)c2s1)Nc1cc(Cl)cc(Cl)c1	-6	-8	3	-3	-6	-5
COC(=O)c1ccc(-n2c(C)cc(C(=O)CCl)c2C)cc1	10	10	-37	33	15	82*
CCC(C(=O)NCc1ccncc1)c1ccccc1 (configuration not stated)	15	4	15	-4	15	-2
